Screening data as filed in PubChem BioAssay.
NS1 inh: influenza NS1 inhibition | Potency, µM (series often up to 46.1 µM), without a hit: at the highest dose activity, positive = more growth | hit rate 0.4% among 270,000; calls by dose curve; further: potency means the concentration at half of the fitted maximal effect; actives are rising curves; nearly all actives have a fitted effect of over 50% in size
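Recovery from NS1-induced slow growth read by OD600 in budding yeast switched to galactose assay medium (pH 6.0, -URA) at 1:100 dilution. Compound 23 nl per well; the matching strain lacking NS1 serves as control.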
Shiga inhibitor: Shiga toxin inhibition | Vero cells, Shiga toxin protein synthesis inhibition reporter | AID 2315 | inhibition, % at 38.7 µM | hit rate 9.2% among 290,000; in the data active means inhibition mostly above about 28%, no sharp cut-off; inactive means mostly below about 43%; further: 0% is about no effect
TbPYK inhibitor: blocks Trypanosoma brucei pyruvate kinase; AID 624173; Q57TT1; hit rate 0.12% among 410,000; Potency, µM (doses to about 76.8 µM), without a hit: at the top dose activity, negative = inhibition, actives largely listed as inhibitors; TbPYK enzyme, Kinase-Glo Plus ATP luminescence, 45 min; further: potency means the concentration at half of the fitted maximal effect; on the % scale 0 is the no-effect control and ±100 the full control effect; nearly all actives have a fitted effect of over 50% in size
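Activity of T. brucei pyruvate kinase was followed by Kinase-Glo Plus luminescence after the enzyme reacted 45 min at room temperature with 130 uM ADP (final) and substrate. Test compounds were added before ADP at multiple concentrations.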
SARS PLP yeast: SARS-CoV PLP inhibition in yeast; Potency, µM (series often up to 32.9 µM), for inactives: top-dose activity, positive = growth rescue, usual class: activators; S. cerevisiae expressing SARS-CoV PLpro, growth rescue; hit rate 0.19% among 330,000; calls by dose curve; further: potency means the concentration at half of the fitted maximal effect; 0% is about no effect; nearly all actives have a fitted effect of over 55% in size
LmPK inhibitor: blocks Leishmania mexicana pyruvate kinase activity. Potency, µM (titrated, usually from 57.5 µM), inactives show at the top dose activity change, negative = inhibition, usual class: inhibitors. Q27686. hit rate 0.37% among 290,000. purified LmPK, Kinase-Glo ATP luminescence, 1 h; further: potency means the concentration at half of the fitted maximal effect; on the % scale 0 is the no-effect control and ±100 the full control effect
Target sequence (Q27686 whole entry, looked up): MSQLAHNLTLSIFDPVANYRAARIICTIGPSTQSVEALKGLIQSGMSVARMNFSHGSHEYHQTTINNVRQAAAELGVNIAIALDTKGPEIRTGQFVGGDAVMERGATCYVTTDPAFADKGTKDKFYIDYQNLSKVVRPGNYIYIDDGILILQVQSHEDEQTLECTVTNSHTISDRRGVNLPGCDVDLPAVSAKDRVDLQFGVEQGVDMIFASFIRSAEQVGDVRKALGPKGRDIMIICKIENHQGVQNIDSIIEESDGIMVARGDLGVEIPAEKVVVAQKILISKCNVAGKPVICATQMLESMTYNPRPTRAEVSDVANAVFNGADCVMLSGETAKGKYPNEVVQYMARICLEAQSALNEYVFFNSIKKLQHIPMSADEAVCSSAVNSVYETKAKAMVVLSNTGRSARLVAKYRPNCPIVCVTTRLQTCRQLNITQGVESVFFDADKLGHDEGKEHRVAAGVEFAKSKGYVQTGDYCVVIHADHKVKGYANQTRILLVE
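Purified LmPK (0.1 nM) with 0.5 mM PEP and 0.1 mM ADP in imidazole buffer pH 7.2 with MgCl2/KCl, 1 h at room temperature. ATP formed was read by luciferase luminescence and normalized to no-enzyme and uninhibited controls.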
CHX counter: affects cycloheximide protein synthesis inhibition readout, counter-screen; hit rate 12% among 300,000; AID 2314; cell reporter, cycloheximide protein synthesis inhibition counterscreen; max response, %; in the data active means max response mostly above about 13%, no sharp cut-off; inactive means mostly below about 14%; further: read at 38.3 µM for the half of the compounds with a filed dose; 0% is about no effect
Numbers without * were called inactive; ? = inconclusive; . = not tested or not shown; + = active, no number. The full list was thinned out, with hits kept by preference. Unless noted, the call rests on the fitted dose curve; in most records, active means well fitted curve in the direction sought with a large enough effect; inconclusive means small, poorly fitted or top-dose-only effect, or another doubt; inactive means no such curve, though single readings can be large; an effect the other way counts as inactive or inconclusive.

SMILES	NS1 inh	Shiga inhibitor	TbPYK inhibitor	SARS PLP yeast	LmPK inhibitor	CHX counter
COc1ccc(C(=O)/C=C/c2ccccc2)c(O)c1	-14%	54*	-5%	-14%	-4%	70*
CCOc1ccc(-c2oc3ccccc3c(=O)c2O)cc1OCC	.	.	-1%	.	.	.
Nc1c(C(=O)N/N=C/c2cccnc2)cnn1-c1ccccc1	17%	51*	-2%	7%	-3%	47*
COC(=O)c1ccc(C(=O)NC(=S)Nc2nc3c(s2)CC(C)CC3)cc1 (centres undefined)	-1%	7	-6%	6%	5%	27*
CCN(CC)CCN=Cc1c(O)n(CCc2ccccc2)c(=O)[nH]c1=O	?	-10	1%	14%	4%	-2
COc1ccc(CNC(=O)c2ccc(-c3nc(CSc4ccccc4)c(C)o3)cc2)cc1	.	.	0%	.	.	.
COc1ccc(/C=N/Nc2cn[nH]c(=O)c2Cl)cc1	.	60	2%	1%	1%	29*
CCc1cccc2c(C(=S)N3CCCC3)c[nH]c12	3%	20	1%	0%	2%	15*
COc1ccc(-n2cc(C(=O)Nc3cc(F)ccc3F)c3ccccc3c2=O)cc1	.	.	7%	.	.	.
O=C(CCC1CCCCC1)NC1CCCCC1	.	.	0%	1%	.	.
CCCCOC(=O)c1cccc(NC(=O)/C=C/c2ccccc2Cl)c1	.	.	-3%	.	.	.
C=C(C)CN(CC)C(=O)CCc1nnc(CCCc2ccccc2)o1	-3%	61*	5%	-1%	-7%	39*
COc1cc(O)oc1C=Nc1ccc(Cl)cc1	-14%	20	-2%	-1%	-3%	15
COc1cccc(C(=O)Nc2ccccc2NC(=O)c2cccc(OC)c2)c1	-19%	.	-11%	1%	6%	-1
CCN(c1ccccc1)c1nc2ccsc2c(=O)s1	-48%	25	-6%	-26%	2%	23*
CCC(C(=O)Nc1ccccc1C(=O)OC)n1nc(C)c2c(C)n(-c3ccc(C)cc3)nc2c1=O (centres undefined)	.	.	-5%	.	.	.
Cc1ccc(NC(=O)c2cc(C(C)(C)C)nn2Cc2ccccc2)cc1	-2%	4	0%	-2%	8%	12*
c1ccc(CNc2ccc3ccccc3n2)nc1	-54%	58	-7%	-2%	18µM*	30*
O=C(Nc1cccc(C(F)(F)F)c1)c1csc(COCCO)n1	.	.	4%	.	.	.
CSc1sccc1/C=N/NC(=O)c1ccncc1	0%	+	0%	1%	-4%	17
CC(=O)c1cccc(NC(=O)COC(=O)c2cccs2)c1	.	69*	-19%	0%	-2%	59*
Cc1ccc(Nc2nc3nonc3[nH]c2=O)cc1C	-96%	108*	0%	-22%	4%	36*
O=C(NN=C(Cc1ccccc1)Cc1ccccc1)c1ccc(F)cc1	-5%	77*	5%	-13%	-3%	36*
CCOC(=O)c1[nH]c2ccc(F)cc2c1NC(=O)c1ccccc1C(=O)O	0%	96*	3%	-1%	-1%	43*
COc1ccc(CNC(=O)CCCSc2ccccc2)cc1	-17%	-5	-2%	-1%	6%	-4
SMILES	NS1 inh	Shiga inhibitor	TbPYK inhibitor	SARS PLP yeast	LmPK inhibitor	CHX counter
O=c1ccc2cc(S(=O)(=O)NCc3ccc(Cl)cc3)ccc2[nH]1	.	.	-4%	.	.	.
O=C(NCCN1CCOCC1)c1cc(-c2cccc(O)c2)on1	-5%	23	-2%	-4%	-9%	10
O=C(COc1ccccc1)NCCSc1ccccc1	-13%	40	-11%	0%	2%	14*
O=c1[nH]c2cc([N+](=O)[O-])cc([N+](=O)[O-])c2[nH]c1=O	.	-10	.	.	.	-9
COc1ccc(NC(=O)Cn2nc(-c3ccncc3)ccc2=O)cc1Cl	.	.	-1%	.	.	.
CN(C)c1ccc(-n2cccc2)cc1	0%	20	-13%	0%	1%	16*
COc1cc(NC(=O)CC(c2cccs2)N2Cc3ccccc3C2=O)cc(OC)c1OC (centres undefined)	.	.	-1%	.	.	.
CCCCc1ccc(NC(=O)CSc2nc(=O)n(CCN(CC)CC)c3c2CCC3)cc1	.	.	-1%	-3%	.	.
CCn1c(SCC(=O)OC(C)C)nnc1-c1ccccc1	4%	7	-6%	-1%	4%	-3
COc1ccc(C(=O)/C=C/c2ccc(OC)cc2OC)c(O)c1	1%	72*	-8%	0%	-1%	43*
c1coc(-c2cnc3ccccc3n2)c1	.	.	-2%	.	.	.
O=C(N=C1SC2CS(=O)(=O)CC2N1c1cccc(Cl)c1Cl)C1CCCO1 (centres undefined)	10%	8	-23%	-4%	4%	-3
CCS(=O)(=O)c1oc(-c2ccc(F)cc2)nc1S(=O)(=O)c1ccccc1	.	.	4%	.	.	.
C/C(=N/OC(=O)c1ccccc1)c1oc(C)nc1C	-10%	64*	-11%	-1%	?	51*
O=c1c2cc(-c3ccccc3)sc2nc2n1CCC2	-1%	103*	.	-1%	-21%	47*
O=C(Nc1cccnc1)c1cc2c(ccc3ccccc32)o1	-6%	40*	-7%	.	-9%	57*
O=c1cc(CO)oc(C(Nc2ccccn2)c2ccc(F)cc2)c1O (centres undefined)	23%	-5	-5%	-1%	6%	-1
C=CCN1C(=O)c2ccc(C(=O)N(CCC)CC(=O)Nc3ccccc3C)cc2C1=O	.	.	-3%	2%	.	.
Cc1ccc(S(=O)(=O)N(C)CC(=O)OCC(=O)c2ccc3c(c2)NC(=O)CO3)cc1	.	.	4%	-9%	.	.
COc1ccc(C(=O)NC(=S)N2CCC(C)CC2)cc1Br	-18%	29*	2%	2%	-4%	18*
O=C1c2ccccc2C(=O)N1CCCOc1ccccc1	-13%	90*	-6%	-7%	5%	39*
CCN1CCC2(CC1)Oc1c(OC)cccc1C1CC(c3cccnc3)=NN12 (centres undefined)	-3%	55*	-8%	0%	-2%	44*
Cc1nc(/C(N)=N/OC(=O)c2ccc(Cl)cc2)c(C(F)(F)F)o1	-37%	46*	-6%	-1%	?	46*
O=C(Nc1c(Br)cc2c(c1Br)Cc1ccccc1-2)C(Cl)Cl	.	.	-2%	.	.	.
Cc1cccc(NCc2ccc([N+](=O)[O-])s2)c1	12%	15	-3%	-10%	5%	7
SMILES	NS1 inh	Shiga inhibitor	TbPYK inhibitor	SARS PLP yeast	LmPK inhibitor	CHX counter
COC(=O)C(CC(=O)c1ccc(Cl)cc1)c1ccc(C)cc1 (centres undefined)	-10%	+	1%	-40%	-8%	20
COc1cc(C)ccc1OCc1cc(C(=O)N2CCCCCC2)no1	-33%	64*	-6%	-8%	-11%	30*
CCN(CC)C(=O)Oc1ccc2ccccc2c1Br	.	76*	3%	-1%	0%	25*
COc1ccc(NC(=O)c2nn(C)cc2[N+](=O)[O-])cc1	2%	35	-4%	1%	-16%	15*
COc1ccc(C(=O)CC2(O)C(=O)N(Cc3ccccc3)c3ccc(Br)cc32)cc1 (centres undefined)	.	.	20%	.	.	.
O=C(NCc1ccco1)c1ccccc1-c1nc(-c2ccc(F)cc2)no1	-2%	20	-6%	0%	3%	12
